Results on 20 compounds are retold here after PubChem BioAssay (NCI).

Test [1] is described as follows: NCI Yeast Anticancer Drug Screen. Data for the rad50 strain (AID 155).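 Note: 0% = growth of vehicle-only cultures of the same strain.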 The conditions noted are these: S. cerevisiae rad50 strain growth inhibition; at 50.0 µM; hits give high values. The procedure, abridged:
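Growth of the mutant yeast was measured after compound exposure and referenced to vehicle-treated cultures.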

Test [2] in a line: NCI Yeast Anticancer Drug Screen. Data for the mec2-1 strain (AID 157). The conditions noted are these: S. cerevisiae mec2-1 strain, at 50.0 µM, hits give high values. The gist of the method:
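Cells of the genetically defined mec2-1 yeast strain are incubated with test compound. Inhibition of growth is calculated against vehicle-treated controls.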

Test [3] is described as follows: NCI Yeast Anticancer Drug Screen. Data for the sgs1 mgt1 strain (AID 161).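 Note: 0% = growth of cultures given vehicle only.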 Particulars: S. cerevisiae sgs1 mgt1 strain, at 50.0 µM, hits give high values. The procedure, abridged: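 Inhibition of yeast growth, normalised to vehicle-treated controls, is reported for a strain bearing genetic alterations in DNA damage repair.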
Test [4] in a line: NCI Yeast Anticancer Drug Screen. Data for the cln2 rad14 strain (AID 165).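 Note: 0% = growth equal to vehicle treated cultures.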 Particulars: S. cerevisiae cln2 rad14 strain, at 50.0 µM, hits give high values. The procedure, abridged: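 The screen exposed genetically defined yeast (cln2 rad14) to test compounds and scored growth inhibition relative to vehicle-treated controls.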
The nature of test [5]: NCI Yeast Anticancer Drug Screen. Data for the bub3 strain (AID 167). The conditions noted are these: S. cerevisiae bub3 mutant strain, at 50.0 µM, hits give high values. The gist of the method: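 Whole-cell yeast assay. The mutant strain was incubated with compounds, and growth inhibition was determined by comparison with vehicle-treated cells.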
The nature of test [6]: NCI Yeast Anticancer Drug Screen. Data for the mlh1 rad18 strain (AID 175). The conditions noted are these: S. cerevisiae mlh1 rad18 strain growth inhibition; at 50.0 µM; hits give high values. The procedure, abridged:
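Compound-treated yeast growth, normalised to vehicle controls. Strain bears defined DNA repair mutations.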

This is part of a sample that, as a whole, favours compounds with a hit. Of some 79,000 tested, about 15% had one in any assay. Unmarked numbers belong to inactive results. Activity calls are given as the source filed them. Cut-off read from the data, not from the text of the source: active = growth inhibition above about 70%; inactive = the rest. Where a SMILES comes first, the peptide text is derived from it.

As to `CCOC(=O)CC(C#N)C(C)C(=O)OCC` (stereo not given), the growth inhibition in test [1] was 2.3%; in test [2], 1.3%; in test [3] it was 0.4%; in test [4], 6.5%; in test [5], 0.9%; in test [6], -0.35%.

Take `CC(=O)/C(=C/N1CC(=O)NC1=S)C(=O)Nc1ccccc1`: the growth inhibition in test [1] was -21.6%; in test [2], -23.2%; in test [3], -31.4%; in test [4], -0.35%; in test [5], -32.6%; in test [6], 2%.

With `C/C(=N\n1c(-c2ccccc2)nc2ccccc2c1=O)c1ccc(C)cc1`, the growth inhibition in test [1] is 5.25%; in test [2], 7.8%; in test [3], -2.7%; in test [4], 1.5%; in test [5], 4.95%; in test [6], -1.75%.

As to `O=C(O)CC(CSCP(=O)(O)O)C(=O)O` (stereo not given), the growth inhibition in test [1] was 6.95%; in test [2] it was 1.55%; in test [3] it was 3.05%; in test [4] it was -7.85%; in test [5], 1.45%; in test [6], 15.7%.

As to `O=CC(=O)c1ccc(Cl)cc1`, the growth inhibition in test [1] was 1.9%; in test [2], 5.5%; in test [3] it was 8.4%; in test [4], 31.1%; in test [5], -9.5%; in test [6] it was 14.8%.

As for `C/C(=N\NC(N)=O)c1ccc(Cl)c(-n2cccc2)c1`, the growth inhibition was 12.3% in test [1]; 3.65% in test [2]; 32.7% in test [3]; 14.3% in test [4]; 32.1% in test [5]; 31.2% in test [6].

In the case of `O=C(c1ccc(Cl)cc1)C(Br)C(C[N+](=O)[O-])c1ccccc1` (stereo not given), the growth inhibition was 99.3% (active) in test [1]; 99% (active) in test [2]; 99.5% (active) in test [3]; 97.2% (active) in test [4]; 99.1% (active) in test [5]; 99.2% (active) in test [6].

As to `CC(=O)Nc1cc2ccccc2c(Br)n1`, the growth inhibition in test [1] was -14.9%; in test [2] it was 6.55%; in test [3], -4.65%; in test [4], -13.1%; in test [5], -9.95%; in test [6], -6.15%.

Take `CC(C)CC(NC(=O)C(Cc1ccccc1)NC(=O)CNC(=O)CN)C(=O)O` (stereo not given) (H-GGFL-OH; configuration not given here): the growth inhibition in test [1] was -1.55%; in test [2] it was -4.05%; in test [3] it was -11.4%; in test [4], -5.05%; in test [5], -1.9%; in test [6], -12.4%.

Regarding `CC(=O)OC(c1ccccc1)C1(c2ccccc2)OCCO1` (stereo not given), the growth inhibition in test [1] is -9.2%; in test [2] it was 7.5%; in test [3], 5.75%; in test [4], -33%; in test [5], 1.4%; in test [6], 17.1%.

Take `CC(=O)Nc1cccc(Cc2ccccc2)c1`: the growth inhibition in test [1] is 14.3%; in test [2], -14.4%; in test [3] it was 1.05%; in test [4], -67.2%; in test [5] it was -6.3%; in test [6], -4.6%.

As to `COc1ccccc1C=Nc1ccc(O)cc1`, the growth inhibition in test [1] was 8.45%; in test [2] it was 12.3%; in test [3], 3.9%; in test [4] it was -26.6%; in test [5], 3.5%; in test [6], 37.5%.

In the case of `CN1C(=O)N/C(=C\c2ccc(S(=O)(=O)N/N=C\C(O)C(O)C(O)CO)cc2)C1=O` (stereo not given), the growth inhibition in test [1] was -25.4%; in test [2] it was -15%; in test [3] it was -22.9%; in test [4], 4.15%; in test [5] it was -39.1%; in test [6] it was -35%.

As to `Oc1ccc(-c2nc(-c3ccccc3)c(-c3ccccc3)[nH]2)cc1`, the growth inhibition is -23.1% in test [1]; -14.9% in test [2]; -1.1% in test [3]; -46.3% in test [4]; -8.3% in test [5]; 4.05% in test [6].

For the compound `COc1cc2c(cc1OC)C(C(c1ccccc1)c1ccccc1)N(C)CC2` (stereo not given), the growth inhibition in test [1] was 9.9%; in test [2] it was 9.25%; in test [3], -16.7%; in test [4] it was 20.6%; in test [5] it was 3.25%; in test [6], 20.6%.

As for `CC(C)CC(=O)NC(C(=O)NC(C(=O)NC(CC(C)C)C(O)CC(=O)NC(C)C(=O)NC(CC(C)C)C(O)CC(=O)O)C(C)C)C(C)C` (stereo not given), the growth inhibition in test [1] was 5.8%; in test [2], -18.4%; in test [3] it was -20.9%; in test [4] it was 7.6%; in test [5], 5.95%; in test [6], -9.75%.

As for `O=c1[nH]c2cc3[nH]c4ncccc4c(=O)c3cc2[nH]1`, the growth inhibition in test [1] is -3.7%; in test [2], 0.15%; in test [3], -22.7%; in test [4] it was 8.15%; in test [5], -1.15%; in test [6], 21.3%.

Consider `O=C(O)C1Cc2c([nH]c3ccccc23)C(CCCCO)N1` (stereo not given), for which the growth inhibition in test [1] was -31.6%; in test [2], -7.85%; in test [3], -15.9%; in test [4] it was -15.4%; in test [5], -26.4%; in test [6] it was -11.3%.

Consider `COc1ccc(CC2=c3cc(OC)c(OC)cc3=CCN2)cc1OC`, for which the growth inhibition was 12.1% in test [1]; 4.5% in test [2]; 9.7% in test [3]; 12.2% in test [4]; -2.85% in test [5]; -5.75% in test [6].

In the case of `Cc1nc(N)sc1C`, the growth inhibition in test [1] is 12.7%; in test [2], -26.9%; in test [3], 16.6%; in test [4] it was 7.7%; in test [5], 25.6%; in test [6], 26.2%.
